Results filed as inconclusive are left out. Where a call stands in place of a potency, no number is given. Unmarked numbers belong to inactive results. Active and inactive are the calls of the source. Calls come from the whole dose curve; as a rule, active = well fitted inhibition curve with a large enough effect in the repeat runs; inconclusive = weak or mixed curves; inactive = flat fitted curve, though single readings scatter.

The assay is described as follows: qHTS assay to identify small molecule HDAC inhibitors (AID 1259364). Note: top concentration of the series differs between compounds; nearly all actives have a fitted effect of over 45% in size. As to conditions: HCT-116 HDAC-Glo I/II luminescence, 2 h; series mostly up to 92.4 µM. An excerpt:
U.S. Tox21 Program National Center for Advancing Translational Sciences [NCATS] NIH Chemical Genomics Center [NCGC] U.S. Environmental Protection Agency [EPA] National Institutes of Environmental Health Sciences [NIEHS] National Toxicology Program [NTP] U.S. Food and Drug Administration [FDA] Tox21 Assay Overview: Histone deacetylases (HDACs) are a group of epigenetic enzymes that regulate gene expression by histone deacetylation. HDACs are capable of introducing epigenetic modifications and such aberrations contribute to the onset and progression of several human diseases, thus making HDACs a popular therapeutic target. For identifying endogenous class I/II HDAC inhibitors a homogenous, luminogenic HDAC I/II cell based assay was used to measure the relative activity of class I and II HDACs from cells. Wild type HCT-116 cells were used to screen Tox21 libraries for identifying class I/II HDAC inhibitors.
Tox21 Assay Protocol Summary: HCT-116 cells were dispensed at 1,500 per well in 5uL of culture medium into white solid bottom 1536-well plates (Greiner Bio-One, Monroe, NC) using a Multidrop Combi (Thermo Scientific, Waltham, MA) dispenser. The assay plates were incubated at 37 C and 5% CO2 for an overnight, and then 23nL of compounds dissolved in DMSO and positive control were transferred using a Pintool station (Wako, San Diego, CA). The assay plates were incubated at 37C and 5% CO2 for 2hr. After compound treatment, 4uL of HDAC-Glo reagent (Promega Corporation, Madison, WI) was added to each well of the assay plates using Flying Reagent Dispenser (FRD, Aurora Discovery, San Diego, CA) and incubated the assay plates at room temperature for 30min. The luminescence signal was quantified using a ViewLux plate reader (Perkin Elmer, Shelton, CT).
Take `C/C=C(\C)C=O`: the Potency result is “inactive”.

For `OCCC(F)(F)C(F)(F)C(F)(F)C(F)(F)C(F)(F)C(F)(F)F`, the Potency entry is “inactive”.

Turning to `C=COCCCCO`, the Potency entry is “inactive”.

Consider `C/C=C(\C)C(=O)OC/C=C(\C)CCC=C(C)C`, for which the Potency entry was “inactive”.

As for `CCCCN=C(N)N=C(N)N`, the Potency entry was “inactive”.

With `CC(C)(O)CCCC1=CCC(C=O)CC1` (stereo not given), the Potency result was “inactive”.

For the molecule `CCOC(=O)[C@H](CCc1ccccc1)N[C@H]1CS[C@H](c2cccs2)CN(CC(=O)O)C1=O`, the Potency result was “inactive”.

Turning to `C=CCn1cc[n+](C)c1`, the Potency result was “inactive”.

With `CC(C)CC(O)Cc1ccccc1` (stereo not given), the Potency entry was “inactive”.

`CCN1CCN(C(=O)N[C@@H](C(=O)N[C@@H]2C(=O)N3C(C(=O)O)=C(CSc4nnnn4C)CS[C@H]23)c2ccc(O)cc2)C(=O)C1=O`: the Potency result is “inactive”.

As for `CC(=O)c1ccc2ccc3ccccc3c2c1`, the Potency result was “inactive”.

As to `C[C@@H]1CC[C@@]2(OC1)O[C@H]1C[C@H]3[C@@H]4CC[C@H]5C[C@@H](O)CC[C@]5(C)[C@H]4CC(=O)[C@]3(C)[C@H]1[C@@H]2C`, the activity change, negative = inhibition is 8.02% [at 8.39 µM].

For `CCN(CC)CC(=O)Oc1ccc(NC(C)=O)cc1`, the Potency result was “inactive”.

With `CCOC(=O)CC`, the Potency entry is “inactive”.

For `C=CC(=O)OCC[N+](C)(C)C`, the Potency entry was “inactive”.

As to `CCN(CC)CC`, the Potency entry is “inactive”.

Regarding `CCCCCCCCCCCBr`, the Potency result was “inactive”.

In the case of `Cc1ccc(N)nc1`, the Potency entry was “inactive”.

In the case of `CC(C)=CCC/C(C)=C\C#N`, the Potency result is “inactive”.

For the molecule `C=CCCCCCCCCCCCCCC`, the activity change, negative = inhibition was 0.0889% [at 19 µM].

Consider `CCNC(=O)C(C)OC(=O)Nc1ccccc1` (stereo not given), for which the Potency result is “inactive”.

Turning to `C[Si](C)(C)O[Si](O)(O)O`, the Potency entry is “inactive”.

On to `CCCCCCC(O)CO` (stereo not given), for which the Potency entry was “inactive”.

As for `CC(=O)SC[C@@H](C)C(=O)N1CCC[C@H]1C(=O)N[C@@H](Cc1ccccc1)C(=O)O`, the Potency entry is “inactive”.

`COC(C)(C)CC(C)=O`: the Potency entry is “inactive”.

Turning to `CC(=O)OC/C=C(/C)CCC=C(C)C`, the Potency result was “inactive”.

Regarding `NC[C@H]1O[C@H](O[C@H]2[C@H](O)[C@@H](O[C@H]3O[C@H](CO)[C@@H](O)[C@H](N)[C@H]3O)[C@H](N)C[C@@H]2N)[C@H](N)[C@@H](O)[C@@H]1O`, the activity change, negative = inhibition was 0.718% [at 19 µM].

With `O=S(=O)(O)c1cc(I)c(O)c2ncccc12`, the Potency result is “inactive”.

As to `Nc1cc(S(=O)(=O)O)ccc1O`, the Potency entry was “inactive”.

On to `COc1cc(S(N)(=O)=O)cc(C(=O)O)c1OC`, for which the Potency result is “inactive”.

`CC(C)(Sc1cc(C(C)(C)C)c(O)c(C(C)(C)C)c1)Sc1cc(C(C)(C)C)c(O)c(C(C)(C)C)c1`: the Potency entry was “inactive”.

As to `CCCCOCCCC`, the Potency entry is “inactive”.

On to `C=CCOC(=O)CCCCCCCC`, for which the Potency entry was “inactive”.

For the molecule `C=CCCCCCCCCOC(C)=O`, the Potency entry was “inactive”.

With `CCOc1ccccc1OCCN[C@H](C)Cc1ccc(OC)c(S(N)(=O)=O)c1`, the Potency entry is “inactive”.

`O=c1c(O)c(O)c1=O`: the Potency entry was “inactive”.

Take `O=C(CCBr)N1CCN(C(=O)CCBr)CC1`: the Potency result is “inactive”.

`CN1C(CCl)Nc2cc(Cl)c(S(N)(=O)=O)cc2S1(=O)=O` (stereo not given): the Potency entry is “inactive”.

On to `CC(=O)c1c(C)cc(C(C)(C)C)cc1C`, for which the Potency result was “inactive”.

For the molecule `O=S(=O)(O)c1ccc(Cl)cc1`, the Potency result was “inactive”.

(Values after PubChem BioAssay (Tox21).)
